# Screens from PubChem BioAssay.
# The list is not random: actives were taken first. Their share in the collection is about 2.2%.
# GRK2 inh = compounds blocking aptamer binding on GRK2 – biochemical, human GRK2, bead flow cytometry, HTS, primary screen. Beta-adrenergic receptor kinase 1 (Homo sapiens), P25098. FAM-aptamer displacement from GRK2. inhibition of aptamer binding, % at 10 µM. 0.59% of 330,000 active;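 active means inhibition of aptamer binding above 40%, roughly 3 SD of noise, on plates passing a quality check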;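 further: median bead fluorescence of bound FAM aptamer so fluorescent compounds give negative values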
# TLR9-MyD88 block = inhibitors of TLR9-MyD88 association in cells, primary screen, cell-based, CHO, BLA complementation, fluorescence | inhibition, % at 4.98 µM | 0.21% of 340,000 active | Toll-like receptor 9 (Homo sapiens) + Myeloid differentiation primary response protein … | CCF4 FRET ratio;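 active means inhibition above the mean over all tested compounds plus 3 SD, cut at about 21% in these data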;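 further: 0% = DMSO only wells and 100% = clavulanate BLA inhibitor control wells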
# TLR4-MyD88 BLA = inhibitors of TLR4-MyD88 association in cells, primary screen, cell-based, HeLa CL3-4, BLA complementation, FRET ratio; Toll-like receptor 4 (Homo sapiens) + Myeloid differentiation primary response protein …; HeLa CL3-4 TLR4/MyD88 BLA complementation; inhibition, % at 8.4 µM; 0.18% of 200,000 active; in the data active means inhibition above about 25%;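 further: 0% = vehicle and 100% = reference inhibitor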
# TMEM16A inh = TMEM16A chloride channel inhibitors, primary screen, cell-based, HTS; Anoctamin-1 (Mus musculus), Q8BHY3; HEK293 TMEM16A/YFP iodide influx fluorescence, ionomycin; normalized B-score (activity score, 25-100; higher = stronger inhibition) at 10 µM; 1.2% of 310,000 active; AID 588511, 2011;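 active means ratio plate-corrected score three or more library SD toward inhibition, starting fluorescence score within five deviations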;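 further: score derived from kinetic fluorescence span divided by baseline fluorescence per well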
# NOD2-RIPK2 inh = NOD2-RIPK2 binding disruptors in cells, primary screen, fluorescence, CHO cells, BLA complementation; Receptor-interacting serine/threonine-protein kinase 2 (Homo sapiens), O43353; CCF4 ratio; inhibition, % at 4.98 µM; 0.38% of 360,000 active; AID 624267, 2012; in the data active means inhibition above about 21%;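 further: 0% = vehicle only and 100% = reference blocker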
# Target sequence (O43353 whole entry, looked up): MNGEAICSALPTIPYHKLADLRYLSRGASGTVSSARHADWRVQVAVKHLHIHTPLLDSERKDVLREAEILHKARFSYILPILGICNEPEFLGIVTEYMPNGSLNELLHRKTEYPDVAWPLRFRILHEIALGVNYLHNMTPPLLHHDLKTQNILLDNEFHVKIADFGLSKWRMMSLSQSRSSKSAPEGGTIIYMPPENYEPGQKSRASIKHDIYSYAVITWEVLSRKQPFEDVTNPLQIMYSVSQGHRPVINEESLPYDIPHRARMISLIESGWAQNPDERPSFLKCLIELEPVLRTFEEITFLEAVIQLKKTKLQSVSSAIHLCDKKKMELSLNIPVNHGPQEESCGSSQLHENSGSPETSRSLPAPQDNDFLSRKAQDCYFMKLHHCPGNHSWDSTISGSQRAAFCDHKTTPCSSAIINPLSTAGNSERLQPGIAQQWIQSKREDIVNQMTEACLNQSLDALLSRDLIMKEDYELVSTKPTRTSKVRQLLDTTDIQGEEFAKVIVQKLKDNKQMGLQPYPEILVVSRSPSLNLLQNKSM
# TMEM16A act = TMEM16A chloride channel activators or potentiators, primary screen, cell-based, HTS. HEK293 TMEM16A/YFP-H148Q/I152L, iodide quench fluorescence; hits give low values. B-score at 10 µM. 0.3% of 340,000 active;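 active means fluorescence-ratio B-score plate-corrected deviation score at least 3 library SD below zero, with starting fluorescence score within 5 deviations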;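 further: channel opened by trigger with iodide after compound preincubation; score built on the fluorescence ratio of max minus min over baseline; more negative score means more quench and so TMEM16A activation or potentiation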
# TLR4-MyD88 conf = TLR4-MyD88 association inhibitors, retest, confirmation, cell-based, HeLa CL3-4, BLA complementation, FRET ratio | 50% of 350 active | inhibition, % at 8.4 µM | shares compounds with TLR4-MyD88 BLA | CCF4 FRET ratio;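 active means mean inhibition across three repeat runs above about 25% carried over from the earlier screen, limit read from the data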;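 further: plate controls were DMSO only for no effect and clavulanic acid blocking BLA at full dose for full effect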
# BLA inh HeLa = beta-lactamase inhibition flagged in TLR4-MyD88 counter-screen; AID 1237; HeLa BLA reporter, CCF4 FRET ratio; shares compounds with TLR4-MyD88 BLA; 63% of 350 active; inhibition, % at 8.4 µM;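 active means mean inhibition over three repeats above about 26% taken from the earlier screen, limit read from the data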;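 further: HeLa cells stably expressing beta-lactamase reporter as counterscreen for TLR4-MyD88 inhibitors; 0% = DMSO and 100% = clavulanic acid full inhibition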
# TLR9-MyD88 cf = TLR9-MyD88 association inhibitors, retest, confirmation, cell-based, CHO, BLA complementation, fluorescence, triplicate. inhibition, % at 4.98 µM. shares compounds with TLR9-MyD88 block. 51% of 680 active. CCF4 FRET ratio;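 active means mean inhibition across three repeats above about 21% taken from the earlier screen, limit read from the data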;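 further: blue over green emission ratio reports constitutive TLR9 MyD88 association via BLA complementation; 0% = DMSO vehicle wells and 100% = clavulanate BLA inhibitor wells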
# BLA counter = beta-lactamase reporter inhibitors in CHO cells, artefact control for TLR9-MyD88 binding inhibitor project, cell-based, fluorescence; inhibition, % at 4.98 µM; AID 540251, 2011; CHO-BLA cells, CCF4 FRET ratio, BLA reporter; 7% of 680 active; shares compounds with TLR9-MyD88 block;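 active means mean inhibition above a 50% cutoff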;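 further: counterscreen of TLR9-MyD88 hits on CMV-driven BLA in CHO-K1 cells; 0% = DMSO alone and 100% = clavulanate blocking BLA; higher means less blue over green ratio so more BLA blockade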
# TLR9 CHO tox = CHO cell viability loss – luminescence, single concentration, cytotoxicity control for TLR9-MyD88 binding inhibitor project. shares compounds with TLR9-MyD88 block. 39% of 680 active. TLR9-MyD88 CHO cells cytotoxicity. AID 588336, 2011. inhibition, % at 4.98 µM; in the data active means inhibition above about 11%
# * hit, by the source's call; i = inactive; / = not tested or not shown.
SMILES,GRK2 inh,TLR9-MyD88 block,TLR4-MyD88 BLA,TMEM16A inh,NOD2-RIPK2 inh,TMEM16A act,TLR4-MyD88 conf,BLA inh HeLa,others
O=[N+]([O-])c1ccc(-c2ccc(/C=N/Nc3nc(NCc4ccccc4)nc(N4CCOCC4)n3)o2)cc1,4,36*,55*,i,10,i,47*,76*,TLR9-MyD88 cf=29*;BLA counter=31;TLR9 CHO tox=3
CCCOc1ccc(/C=C/C(=O)N2CCN(C(=O)c3ccco3)CC2)cc1OC,/,8,/,/,-3,/,/,/,
OCCCc1nc2n(n1)C(c1ccccc1)C=C(c1ccccc1)N2 (stereo unspecified),0,40*,35*,i,64*,i,28*,50*,TLR9-MyD88 cf=32*;BLA counter=32;TLR9 CHO tox=3
Cc1[nH]c2ccccc2c1C(=O)/C=C\c1ccccc1Cl,2,-2,-4,i,1,i,/,/,
COc1ccccc1NC(=O)c1sc2nc(-c3ccco3)ccc2c1N,5,42*,26*,i,34*,i,21,51*,TLR9-MyD88 cf=34*;BLA counter=34;TLR9 CHO tox=3
COC(=O)c1c(C(=O)OC)c(-c2ccc(OC)cc2)n2c1CS(=O)(=O)C2,5,6,/,i,-1,i,/,/,
O=[N+]([O-])c1ccc(N/N=C/c2ccc(OCc3cccc4ccccc34)cc2)nc1,0,16,35*,i,0,i,47*,82*,
COCCNC(=O)C1(C)CCCN(Cc2csc3ccccc23)C1 (stereo unspecified),/,/,/,/,8,/,/,/,
COc1cccc(-c2cccc3c2NC(=O)C3(C)Cc2cccc(F)c2)c1 (stereo unspecified),/,/,/,/,1,/,/,/,
Cn1c(Cl)cnc1C1CC(=O)c2cc(Cl)ccc2O1 (stereo unspecified),0,3,27*,i,5,i,-7,-17,
COc1ccccc1-c1nc(SCC(=O)N2CCOCC2)n[nH]1,0,5,/,i,1,i,/,/,
CC[C@H](C)/C=C(C)/C=C/C1=CC2=CC(=O)[C@]3(C)OC(=O)[C@@H](C(C)=O)[C@@H]3C2=CO1,2,32*,33*,i,19,i,19,48*,TLR9-MyD88 cf=27*;BLA counter=30;TLR9 CHO tox=1
COc1ccc(C(O)c2cnc(C)n2Cc2ccccc2)cc1 (stereo unspecified),/,-1,/,/,1,/,/,/,
CCOCCCNC(=O)C(NC(=O)c1ccccc1O)c1ccc(C)cc1 (stereo unspecified),0,3,8,i,-90,i,/,/,
O=C(CCC(=O)c1ccc(Cl)cc1)NCc1ccccc1,0,7,/,i,-2,i,/,/,
O=C(CCN1C(=O)c2ccc([N+](=O)[O-])cc2C1=O)Nc1ccc(O)cc1C(=O)O,5,-17,-2,i,-10,i,/,/,
CN1/C(=C/C(=O)c2nc(S(C)(=O)=O)ncc2Cl)C(C)(C)c2ccccc21,1,44*,36*,i,70*,i,29*,18,TLR9-MyD88 cf=46*;BLA counter=25;TLR9 CHO tox=99*
CC1C/C(=C/c2cccn2C)C(=O)/C(=C/c2cccn2C)C1 (stereo unspecified),1,37*,55*,i,-4,i,32*,61*,TLR9-MyD88 cf=41*;BLA counter=40;TLR9 CHO tox=1
N#CN1CCC(NS(=O)(=O)c2ccc(C(F)(F)F)cc2)C1 (stereo unspecified),0,0,/,/,-4,i,/,/,
O=C(OCCN1C(=O)c2cccc3c(N4CCOCC4)ccc(c23)C1=O)c1ccc(Cl)cc1Cl,4,38*,40*,i,7,i,58*,86*,TLR9-MyD88 cf=68*;BLA counter=69*;TLR9 CHO tox=29*
COc1ccccc1-n1cnnc1SCC(=O)N1CCN(S(=O)(=O)c2ccccc2)CC1,0,9,-1,i,2,i,/,/,
COc1ccc(NC(=O)Cc2ccc(Cl)c(Cl)c2)cn1,0,2,-13,i,-4,i,/,/,
O=C(/C=C/c1c[nH]c2ccccc12)c1cccc2ccccc12,3,36*,33*,i,20,i,22,47*,TLR9-MyD88 cf=23*;BLA counter=23;TLR9 CHO tox=8
CC(CN1CCC(O)CC1)c1ccccc1 (stereo unspecified),0,9,/,i,7,i,/,/,
CCN(CC)c1ccc(/C=C/c2nc3ccccc3s2)cc1,2,/,56*,i,/,/,48*,76*,
SMILES,GRK2 inh,TLR9-MyD88 block,TLR4-MyD88 BLA,TMEM16A inh,NOD2-RIPK2 inh,TMEM16A act,TLR4-MyD88 conf,BLA inh HeLa,others
CCOC(=O)c1c(NC2=NS(=O)(=O)c3ccccc32)sc2c1CCC(C)C2 (stereo unspecified),2,2,52*,i,5,i,-1,15,
CC(=O)c1ccc2c3c(cccc13)C(=O)N(c1c(C)nn(C)c1C)C2=O,0,6,13,i,0,i,/,/,
Cc1ccc2nc(Cl)c(/C=N/Nc3nc(C)cc(C)n3)c(=O)n2c1,3,5,33*,i,19,i,23,28*,
CC1CCCCC1NC(=O)COC(=O)c1c2c(nc3ccccc13)/C(=C/c1ccco1)CC2 (stereo unspecified),6,-12,61*,i,9,i,49*,85*,
O=S1(=O)C=C(Sc2nc3ccccc3s2)c2ccccc21,0,/,26*,i,/,/,13,-19,
CC1=C(C(=O)N2CCCCCC2)CC(CC(=O)NC2CCCC2)C(=O)N1Cc1ccc(C(C)(C)C)cc1 (stereo unspecified),/,/,/,/,-1,/,/,/,
COc1ccc2oc(C(=O)OCC(=O)NCc3ccc(OC)c(OC)c3)c(C)c2c1,/,4,/,/,10,i,/,/,
O=C(CCl)c1ccc2c(c1)CCN2C(=O)C1CCCCC1,4,4,27*,i,-1,i,32*,-4,
O=S(=O)(NCc1ccccc1)c1ccc(Cl)cc1,1,4,1,i,-2,i,/,/,
